Source: PubChem BioAssay (Tox21)
Records with an inconclusive call do not appear. Activity calls are given as the source filed them. Unless noted, the call rests on the fitted dose curve; in most records, active means well fitted curve in the direction sought with a large enough effect in the repeat runs; inconclusive means weak or mixed curves; inactive means no such curve, though single readings can be large; an effect the other way counts as inactive or inconclusive.

Legend:
[1] = target: Aryl hydrocarbon receptor (Homo sapiens) (UniProt P35869); assay: qHTS assay to identify small molecule that activate the aryl hydrocarbon receptor (AhR) signaling pathway (AID 743085);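 further: HG2L7.5c1 human HepG2 liver cells with stably integrated DRE-driven firefly reporter; series mostly up to about 70 µM; nearly all actives have a fitted effect of over 15% in size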
How it was run: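 Steps: seed HepG2-AhR-luc cells; allow 5 h at 37C; pin-transfer test compound or vehicle; incubate 24 h at 37C; add viability dye (30 min, 37C) and read fluorescence; add luciferase substrate (30 min, RT) and read luminescence.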

[2] = qHTS assay to identify small molecule that activate the aryl hydrocarbon receptor (AhR) signaling pathway - cell viability counter screen (AID 743086);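 further: HepG2 liver cells carrying the AhR DRE luciferase reporter; series mostly up to about 70 µM; nearly all actives have a fitted effect of over 45% in size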
How it was run: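 HepG2-AhR-luc (HG2L7.5c1) cells, 4000/well, were preincubated 5 h at 37C, exposed to compound in qHTS format for 24 hr at 37C, then given CellTiter-Fluor for 30 min; viability was read as fluorescence in the reporter wells.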

[3] = target: Peroxisome proliferator-activated receptor gamma (Homo sapiens) (UniProt P37231); assay: qHTS assay to identify small molecule agonists of the peroxisome proliferator-activated receptor gamma (PPARg) signaling pathway (AID 743094; active means well fitted activation curve with a large enough effect in the signal ratio in the repeat runs, not every such curve was filed as active; the % refers to the signal ratio)
How it was run: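 Beta-lactamase FRET fluorescence was the read-out after a 1 h room-temperature substrate step, following 17 h compound treatment at 37C of HEK293H cells expressing a UAS-driven bla reporter responsive to PPARg.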

[4] = target: Peroxisome proliferator-activated receptor gamma (Homo sapiens) (UniProt P37231); assay: qHTS assay to identify small molecule antagonists of the peroxisome proliferator-activated receptor gamma (PPARg) signaling pathway (AID 743191; calls by dose curve; further: series mostly up to about 63 µM; nearly all actives have a fitted effect of over 30% in size)
How it was run: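 GeneBLAzer PPARg UAS-bla HEK293H cells carrying a UAS-driven beta-lactamase reporter were plated at 3000 cells/well, preincubated 5 h at 37C, then given compound for 17 h at 37C; LiveBLAzer B/G FRET substrate was read after 1 h at room temperature.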

[5] = qHTS assay to identify small molecule antagonists of the peroxisome proliferator-activated receptor gamma (PPARg) signaling pathway - cell viability counter screen (AID 743194); further: nearly all actives have a fitted effect of over 55% in size
How it was run: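 PPARg-UAS-bla HEK293H cells were plated, rested 5 h at 37 C, then treated with compounds plus rosiglitazone (50 nM final) for 17 h at 37 C; viability was then read by CellTiter-Glo luminescence after 30 min at room temperature.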

[6] = qHTS assay for small molecule agonists of the antioxidant response element (ARE) signaling pathway (AID 743202; active means well fitted activation curve with a large enough effect in the signal ratio in the repeat runs, not every such curve was filed as active; the % refers to the signal ratio)
How it was run: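 Read-out: LiveBLAzer B/G FRET substrate fluorescence after 2 h at room temperature, following 16 h compound treatment at 37 C of HepG2 cells carrying an ARE-driven beta-lactamase reporter.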

[7] = qHTS assay for small molecule agonists of the antioxidant response element (ARE) signaling pathway - cell viability counter screen (AID 743203; calls by dose curve; further: nearly all actives have a fitted effect of over 55% in size)
How it was run: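 HepG2 cells carrying ARE-driven beta-lactamase; 2,000 cells/well; 5 hrs plating; compound pinned from DMSO; 16 hrs 37C/5% CO2; CellTiter-Glo added; 30 min RT; luminescence.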

[8] = qHTS assay for small molecule activators of the heat shock response signaling pathway - cell viability counter screen (AID 743209); further: nearly all actives have a fitted effect of over 50% in size
How it was run: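 Luminescence from CellTiter-Glo, added after the beta-lactamase FRET read, gave the viability signal. Cells were HSE-bla HeLa treated with DMSO-dissolved compounds for 5 h at 37 C following overnight plating.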

[9] = qHTS assay for small molecule activators of the heat shock response signaling pathway (AID 743210; active means well fitted activation curve with a large enough effect in the signal ratio in the repeat runs, with a control signal flat, not every such curve was filed as active; the % refers to the signal ratio; further: series mostly up to about 63 µM)
How it was run: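 HSE-bla HeLa cells (beta-lactamase reporter under heat shock response elements) were exposed to compounds for 5 h at 37 C, then loaded with LiveBLAzer B/G FRET substrate for 2.5 h at room temperature before fluorescence reading.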

[10] = qHTS assay to identify small molecule agonists of the peroxisome proliferator-activated receptor delta (PPARd) signaling pathway - cell viability counter screen (AID 743211); further: nearly all actives have a fitted effect of over 55% in size
How it was run: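 Viability of GeneBLAzer PPARd UAS-bla HEK293H cells was assessed after 17 h compound incubation at 37C, using CellTiter-Glo reagent added after the reporter read and luminescence recorded 30 min later.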

Measured: Potency

Peroxisome proliferator-activated receptor gamma (Homo sapiens), sequence (P37231 whole entry, looked up): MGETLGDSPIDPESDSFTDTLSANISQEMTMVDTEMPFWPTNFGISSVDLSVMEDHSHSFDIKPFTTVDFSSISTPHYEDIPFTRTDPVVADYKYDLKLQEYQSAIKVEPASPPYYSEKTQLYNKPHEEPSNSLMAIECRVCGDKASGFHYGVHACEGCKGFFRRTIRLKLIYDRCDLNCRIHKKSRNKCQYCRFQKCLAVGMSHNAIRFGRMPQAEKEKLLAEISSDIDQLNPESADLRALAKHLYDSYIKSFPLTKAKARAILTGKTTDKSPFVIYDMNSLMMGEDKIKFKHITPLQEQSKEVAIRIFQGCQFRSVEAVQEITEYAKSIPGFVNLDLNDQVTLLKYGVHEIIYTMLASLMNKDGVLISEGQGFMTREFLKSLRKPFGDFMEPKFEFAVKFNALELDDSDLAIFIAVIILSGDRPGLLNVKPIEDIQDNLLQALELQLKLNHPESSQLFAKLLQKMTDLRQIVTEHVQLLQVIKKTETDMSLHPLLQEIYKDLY
Aryl hydrocarbon receptor (Homo sapiens), sequence (P35869 whole entry, looked up): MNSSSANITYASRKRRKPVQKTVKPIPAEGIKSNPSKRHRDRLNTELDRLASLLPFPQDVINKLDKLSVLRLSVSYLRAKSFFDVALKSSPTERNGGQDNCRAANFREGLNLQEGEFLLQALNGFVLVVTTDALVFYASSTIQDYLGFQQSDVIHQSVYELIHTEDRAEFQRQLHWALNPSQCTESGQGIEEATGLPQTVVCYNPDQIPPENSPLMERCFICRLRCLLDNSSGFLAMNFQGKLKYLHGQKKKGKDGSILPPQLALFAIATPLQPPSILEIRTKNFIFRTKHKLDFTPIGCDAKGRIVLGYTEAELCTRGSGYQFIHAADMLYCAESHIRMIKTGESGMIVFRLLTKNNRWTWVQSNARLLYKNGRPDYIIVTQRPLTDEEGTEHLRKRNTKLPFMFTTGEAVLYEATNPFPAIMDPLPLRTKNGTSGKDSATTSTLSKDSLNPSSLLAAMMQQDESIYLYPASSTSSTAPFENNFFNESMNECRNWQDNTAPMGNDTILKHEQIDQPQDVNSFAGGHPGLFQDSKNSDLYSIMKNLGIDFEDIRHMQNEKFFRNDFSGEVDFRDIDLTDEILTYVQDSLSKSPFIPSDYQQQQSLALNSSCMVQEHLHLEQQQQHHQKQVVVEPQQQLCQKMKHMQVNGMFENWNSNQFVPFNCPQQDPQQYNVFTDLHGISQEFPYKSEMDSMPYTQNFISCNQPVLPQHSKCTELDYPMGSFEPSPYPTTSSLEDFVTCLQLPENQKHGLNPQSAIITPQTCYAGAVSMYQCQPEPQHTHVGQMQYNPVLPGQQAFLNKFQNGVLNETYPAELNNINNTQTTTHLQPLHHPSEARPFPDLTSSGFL

CC(COc1ccc(C(C)(C)C)cc1)OS(=O)OCCCl (centres undefined)
inactive: all assays above

CN1CCCN=C1/C=C/c1cccs1
not listed: [6]
inactive: all other assays above

OCCSc1ccccc1
inactive: all assays above

CCN(CC)CCNC(=O)c1ccc(NC(C)=O)cc1
inactive: all assays above

O=C(NCCCN1CCOCC1)c1ccc(Cl)cc1
inactive: all assays above

Cc1cc(C(=C2C=CC(=Nc3ccc(S(=O)(=O)O)cc3S(=O)(=O)O)C=C2)c2ccc(Nc3ccc(S(=O)(=O)O)cc3)cc2)ccc1N
inactive: all assays above

CC(C)CCCCCCOC(=O)CCCCC(=O)OCCCCCCC(C)C
not listed: [6]
inactive: all other assays above

CC1=C(C=O)C(C)(C)CCC1
not listed: [6]
inactive: all other assays above

C=CC(=O)NCOCC(C)C
not listed: [6]
inactive: all other assays above

CCCCN(CCCC)CCCOC(=O)c1ccc(N)cc1
not listed: [9]
inactive: all other assays above

CC(C)CCCCCOC(=O)CCCCC(=O)OCCCCCC(C)C
not listed: [6] | [10]
inactive: all other assays above

O=C(O)c1cccnc1C(=O)O
inactive: all assays above

C[Si]1(C)O[Si](C)(C)O[Si](C)(C)O1
not listed: [6] | [10]
inactive: all other assays above

CC1(C)C2=CCCC(C)(C)[C@]23CC[C@H]1C3
not listed: [6] | [10]
inactive: all other assays above

CC(=O)Nc1ccc(N)cc1
not listed: [9] | [10]
inactive: all other assays above

COCC(O)CO (centres undefined)
inactive: all assays above

O=C1NCCN1
not listed: [9] | [10]
inactive: all other assays above

CCC1(C)CC(=O)NC1=O (centres undefined)
inactive: all assays above

O=S1OCCO1
inactive: all assays above

O=C(O)c1cccc(O)c1
inactive: all assays above

Cc1ccnc2ccccc12
inactive: all assays above

CO[C@H]1O[C@H](CO)[C@@H](O)[C@H](O)[C@H]1O
not listed: [8]
inactive: all other assays above

CCOC(=O)c1ccccc1OC
inactive: all assays above
